# “And” between values parts separate entries of the source, which are not always exact repeats. Identical values can stand only once. Hit rate of the full screen: of about 5,500 compounds, about 2,000 (36%) were called active. Inconclusive results (about 18%) are left out. This is one part of the list. A number with no mark means an inactive call. Rule as the data show it: active = normalized growth mostly below about 0.91 (no sharp cut-off); inconclusive = no clear call, values can overlap the other calls; inactive = mostly above about 0.92.
# Assay: chemical genetic growth profiling, strain panel (AID 1159580);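 also: tested at 20 µM; growth read once vehicle control cultures reached saturation at 30 °C; 1 = growth at the plate median or of vehicle wells; lower values mean less growth of the strain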
# Details: S. cerevisiae deletion strains, growth OD
compound,measurement,setting,value
Clc1ccc(C(c2ccccc2Cl)C(Cl)Cl)cc1 (centres undefined),normalized growth,"locus YAL013W, strain DEP1, active compounds read low",0.997
same,normalized growth,"locus YAL021C, strain ccr4, active compounds read low",1.07
same,normalized growth,"locus YAL026C, strain drs2, active compounds read low",0.943
same,normalized growth,"locus YAL030W, strain snc1, active compounds read low",0.94
same,normalized growth,"locus YAL040C, strain CLN3, active compounds read low",1
same,normalized growth,"locus YBL061C, strain skt5, active compounds read low",0.948
same,normalized growth,"locus YBR009C, strain hhf1, active compounds read low",0.928
same,normalized growth,"locus YBR021W, strain FUR4, active compounds read low",0.949
same,normalized growth,"locus YBR023C, strain chs3, active compounds read low",0.973
same,normalized growth,"locus YBR171W, strain sec66, active compounds read low",0.941
same,normalized growth,"locus YBR229C, strain ROT2, active compounds read low",0.998
same,normalized growth,"locus YBR231C, strain swc5, active compounds read low",0.964
same,normalized growth,"locus YBR279W, strain paf1, active compounds read low",0.987
same,normalized growth,"locus YCL011C, strain gbp2, active compounds read low",0.918
same,normalized growth,"locus YCL016C, strain dcc1, active compounds read low",0.97
same,normalized growth,"locus YCL029C, strain bik1, active compounds read low",0.986
same,normalized growth,"locus YCL061C, strain MRC1 (second series), active compounds read low",1.01
same,normalized growth,"locus YCL061C, strain MRC1, active compounds read low",0.907 (active)
same,normalized growth,"locus YCL069W, strain vba3, active compounds read low",0.982
same,normalized growth,"locus YCR088W, strain abp1, active compounds read low",0.988
same,normalized growth,"locus YDL005C, strain med2, active compounds read low",0.967
same,normalized growth,"locus YDL035C, strain GPR1, active compounds read low",1
same,normalized growth,"locus YDL040C, strain nat1, active compounds read low",0.989
same,normalized growth,"locus YDL074C, strain BRE1, active compounds read low",0.956
same,normalized growth,"locus YDL101C, strain DUN1, active compounds read low",1
same,normalized growth,"locus YDL134C, strain PPH21, active compounds read low",0.993
same,normalized growth,"locus YDL185W, strain tfp1, active compounds read low",0.984
same,normalized growth,"locus YDL192W, strain arf1, active compounds read low",0.989
same,normalized growth,"locus YDR001C, strain nth1, active compounds read low",0.981
same,normalized growth,"locus YDR069C, strain doa4, active compounds read low",0.915
same,normalized growth,"locus YDR101C, strain arx1, active compounds read low",0.987
same,normalized growth,"locus YDR137W, strain rgp1, active compounds read low",0.932
same,normalized growth,"locus YDR150W, strain NUM1, active compounds read low",1.02
same,normalized growth,"locus YDR159W, strain sac3, active compounds read low",1
same,normalized growth,"locus YDR162C, strain NBP2, active compounds read low",1.02
same,normalized growth,"locus YDR195W, strain ref2",1.06
same,normalized growth,"locus YDR297W, strain sur2, active compounds read low",0.956
same,normalized growth,"locus YDR318W, strain mcm21, active compounds read low",0.985
same,normalized growth,"locus YDR334W, strain swr1, active compounds read low",0.962
same,normalized growth,"locus YDR335W, strain msn5, active compounds read low",0.967
same,normalized growth,"locus YDR363W, strain ESC2, active compounds read low",1.01
same,normalized growth,"locus YDR388W, active compounds read low",0.991
same,normalized growth,"locus YDR392W, strain spt3, active compounds read low",0.869
same,normalized growth,"locus YDR502C, strain sam2, active compounds read low",0.984
same,normalized growth,"locus YEL003W, strain gim4, active compounds read low",0.969
same,normalized growth,"locus YEL037C, strain rad23, active compounds read low",0.983
same,normalized growth,"locus YEL061C, strain CIN8 (second series), active compounds read low",0.984
same,normalized growth,"locus YEL061C, strain CIN8, active compounds read low",1
same,normalized growth,"locus YER002W, strain NOP16, active compounds read low",1.12 [resistant] (active)
same,normalized growth,"locus YER015W, strain faa2, active compounds read low",0.978
same,normalized growth,"locus YER016W, strain bim1, active compounds read low",1.02
same,normalized growth,"locus YER110C, active compounds read low",0.986
same,normalized growth,"locus YER111C, strain swi4, active compounds read low",0.986
same,normalized growth,"locus YER155C, strain BEM2 (second series), active compounds read low",0.96
same,normalized growth,"locus YER155C, strain BEM2, active compounds read low",0.994
same,normalized growth,"locus YER167W, strain BCK2, active compounds read low",1
same,normalized growth,"locus YFR010W, strain ubp6, active compounds read low",0.942
same,normalized growth,"locus YGL078C, strain dbp3, active compounds read low",0.99
same,normalized growth,"locus YGL086W, strain mad1, active compounds read low",0.981
same,normalized growth,"locus YGL167C, strain pmr1, active compounds read low",0.972
same,normalized growth,"locus YGL173C, strain kem1, active compounds read low",0.936
same,normalized growth,"locus YGL227W, strain vid30, active compounds read low",0.987
same,normalized growth,"locus YGL240W, strain doc1, active compounds read low",0.925
same,normalized growth,"locus YGL248W, strain PDE1, active compounds read low",0.993
same,normalized growth,"locus YGL253W, strain hxk2, active compounds read low",0.977
same,normalized growth,"locus YGR078C, strain PAC10, active compounds read low",0.987 and 0.999
same,normalized growth,"locus YGR135W, strain pre9, active compounds read low",0.968
same,normalized growth,"locus YGR229C, strain SMI1, active compounds read low",0.978 and 1.01
same,normalized growth,"locus YGR252W, strain gcn5, active compounds read low",0.874
same,normalized growth,"locus YHR013C, strain ard1, active compounds read low",1.11
same,normalized growth,"locus YHR027C, strain rpn1, active compounds read low",0.982
same,normalized growth,"locus YHR030C, strain SLT2, active compounds read low",0.985 and 0.893
same,normalized growth,"locus YHR079C, strain IRE1 (second series), active compounds read low",0.983
same,normalized growth,"locus YHR079C, strain IRE1, active compounds read low",0.947
same,normalized growth,"locus YHR094C, strain hxt1, active compounds read low",0.992
same,normalized growth,"locus YHR129C, strain ARP1, active compounds read low",1
same,normalized growth,"locus YHR142W, strain chs7, active compounds read low",0.919
same,normalized growth,"locus YHR200W, strain rpn10, active compounds read low",0.98
same,normalized growth,"locus YIL066C, strain RNR3, active compounds read low",0.963
same,normalized growth,"locus YIL073C, strain SPO22, active compounds read low",0.952
same,normalized growth,"locus YIL125W, strain kgd1, active compounds read low",0.998
same,normalized growth,"locus YIR030C, strain dcg1, active compounds read low",0.99
same,normalized growth,"locus YJL092W, strain hpr5, active compounds read low",0.961
same,normalized growth,"locus YJL095W, strain BCK1 (second series), active compounds read low",0.973
same,normalized growth,"locus YJL095W, strain BCK1, active compounds read low",1 and 0.933
same,normalized growth,"locus YJL115W, strain asf1, active compounds read low",0.976
same,normalized growth,"locus YJL129C, strain trk1, active compounds read low",0.828 (active)
same,normalized growth,"locus YJL134W, strain LCB3, active compounds read low",1
same,normalized growth,"locus YJL154C, strain vps35, active compounds read low",0.978
same,normalized growth,"locus YJL164C, strain tpk1, active compounds read low",0.95
same,normalized growth,"locus YJL166W, strain qcr8, active compounds read low",0.825 (active)
same,normalized growth,"locus YJL168C, strain set2, active compounds read low",0.988
same,normalized growth,"locus YJL187C, strain SWE1 (second series), active compounds read low",0.997
same,normalized growth,"locus YJR043C, strain POL32, active compounds read low",1

# Reference: PubChem BioAssay AID1159580 (chemical genetic matrix, 2015)
